Some test systems named below: NCI-H23 lung; NCI-H226 lung; NCI-H322M lung; NCI-H460 lung; HOP-92 NSCLC; NCI-H522 lung; A549/ATCC NSCLC; 786-0 renal; DU-145 prostate; K-562 leukemia; MALME-3M melanoma; MDA-MB-231 breast; RXF 393 renal; SF-268 CNS; SF-295 CNS; SF-539 CNS; UACC-257 melanoma; M14 melanoma; HOP-62 NSCLC; COLO 205 colon.
What all share (experiment): NCI-60 one-dose screen, 48 h (100 = growth as untreated, 0 = no growth, -100 = all killed)
Common to all, as to conditions: 10 µM

About 83,000 compounds went through this panel and 20% of them were active in at least one assay; those are over-represented in the sample as a whole.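 Compound tested at a single concentration for 48 hours in 96-well plates; a percent growth value below 10 was scored as active.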 Values without a mark were called inactive. Calls of active or inactive are those of the source.

With `CCCCC(CC)COC(C)=O` (configuration not stated), the growth is 100% with NCI-H23 lung; 105% with NCI-H226 lung; 98% in the assay with NCI-H322M lung; 106% in the assay with NCI-H460 lung; 95.6% in the assay on HOP-92 NSCLC; 105% in the assay on NCI-H522 lung. In addition, the growth with A549/ATCC NSCLC is 105%; with 786-0 renal, 96%; in the assay on DU-145 prostate, 106%; in the assay on K-562 leukemia it was 95.1%; in the assay with MALME-3M melanoma it was 96.4%; with MDA-MB-231 breast it was 106%. Besides, the growth in the assay with RXF 393 renal is 117%; in the assay on SF-268 CNS, 96.6%; in the assay with SF-295 CNS it was 99.3%; in the assay on SF-539 CNS it was 92.1%; with UACC-257 melanoma it was 104%; in the assay with M14 melanoma, 102%.
Consider `COCCOCCCl`, for which the growth was 102% in the assay with NCI-H23 lung; 101% with NCI-H226 lung; 112% in the assay with NCI-H322M lung; 104% with NCI-H460 lung; 95% in the assay on HOP-92 NSCLC; 101% in the assay on NCI-H522 lung. The growth in the assay with A549/ATCC NSCLC is 106%; with 786-0 renal it was 105%; in the assay with DU-145 prostate, 110%; in the assay on K-562 leukemia, 97.5%; in the assay on MALME-3M melanoma, 112%; in the assay on MDA-MB-231 breast, 118%. For the same compound, the growth in the assay with RXF 393 renal is 119%; in the assay on SF-268 CNS it was 101%; with SF-295 CNS, 102%; in the assay on SF-539 CNS, 106%; in the assay on UACC-257 melanoma it was 104%; in the assay on M14 melanoma it was 101%.
Consider `O=C(NCO)c1ccccc1`, for which the growth with NCI-H23 lung is 109%; in the assay with NCI-H226 lung, 101%; in the assay with NCI-H322M lung, 91.6%; in the assay on HOP-62 NSCLC it was 97.8%; in the assay with A549/ATCC NSCLC it was 106%; in the assay on 786-0 renal, 108%. Also, the growth was 106% in the assay on COLO 205 colon; 99.8% with DU-145 prostate; 94.5% with K-562 leukemia; 91.3% in the assay with MALME-3M melanoma; 117% with MDA-MB-231 breast; 119% in the assay with RXF 393 renal. Moreover, the growth is 103% with SF-268 CNS; 110% in the assay on SF-295 CNS; 108% in the assay with SF-539 CNS; 111% with UACC-257 melanoma; 106% in the assay on M14 melanoma.
Turning to `O=C(Cc1ccccc1)Cc1ccccc1`, the growth in the assay with NCI-H23 lung is 103%; with NCI-H226 lung it was 100%; in the assay on NCI-H322M lung, 104%; in the assay with HOP-62 NSCLC, 110%; in the assay on NCI-H522 lung, 97%; in the assay with A549/ATCC NSCLC it was 96%. The growth with 786-0 renal was 95.2%; in the assay with COLO 205 colon, 110%; with DU-145 prostate it was 113%; with K-562 leukemia, 110%; with MALME-3M melanoma, 115%; in the assay on MDA-MB-231 breast it was 109%. The growth is 103% with SF-268 CNS; 108% in the assay on SF-295 CNS; 101% in the assay on SF-539 CNS; 93.1% in the assay with UACC-257 melanoma; 102% with M14 melanoma.
For `Cc1cccc(CO)c1`, the growth with NCI-H23 lung was 94.5%; in the assay with NCI-H226 lung, 99%; in the assay with NCI-H322M lung, 102%; in the assay on NCI-H460 lung, 105%; with HOP-92 NSCLC it was 102%; in the assay with NCI-H522 lung it was 105%. Further, the growth is 102% with A549/ATCC NSCLC; 104% in the assay with 786-0 renal; 98.1% with DU-145 prostate; 97.7% in the assay with K-562 leukemia; 104% in the assay with MALME-3M melanoma; 104% in the assay with MDA-MB-231 breast. In addition, the growth with RXF 393 renal is 121%; in the assay with SF-268 CNS it was 95.4%; in the assay on SF-295 CNS, 100%; with SF-539 CNS, 108%; in the assay on UACC-257 melanoma it was 99.9%; with M14 melanoma it was 108%.
For the compound `CC1OC(Oc2c(-c3ccc(O)c(O)c3)oc3cc(O)cc(O)c3c2=O)C(O)C(O)C1O` (configuration not stated), the growth is 102% in the assay with NCI-H23 lung; 96.1% with NCI-H226 lung; 106% with NCI-H322M lung; 105% in the assay with NCI-H460 lung; 88.6% with HOP-92 NSCLC; 102% in the assay on NCI-H522 lung. In addition, the growth in the assay with A549/ATCC NSCLC was 102%; in the assay on 786-0 renal, 108%; in the assay with DU-145 prostate it was 109%; in the assay with K-562 leukemia it was 103%; in the assay with MALME-3M melanoma it was 110%; in the assay on MDA-MB-231 breast it was 107%. The growth is 110% in the assay on RXF 393 renal; 104% with SF-268 CNS; 105% in the assay with SF-295 CNS; 110% in the assay with SF-539 CNS; 104% in the assay with UACC-257 melanoma; 106% in the assay with M14 melanoma.
In the case of `CCOC(=O)C(O)C(O)C(=O)OCC` (configuration not stated), the growth with NCI-H23 lung was 100%; with NCI-H226 lung, 106%; in the assay with NCI-H322M lung, 102%; in the assay on NCI-H460 lung it was 103%; in the assay on HOP-92 NSCLC, 94.1%; with NCI-H522 lung, 101%. Further, the growth with A549/ATCC NSCLC is 104%; in the assay on 786-0 renal it was 105%; with COLO 205 colon, 106%; in the assay with DU-145 prostate, 106%; with K-562 leukemia it was 102%; in the assay with MALME-3M melanoma, 106%. Moreover, the growth in the assay on MDA-MB-231 breast is 110%; in the assay with RXF 393 renal it was 125%; in the assay with SF-268 CNS, 102%; in the assay with SF-295 CNS, 104%; in the assay with SF-539 CNS, 109%; in the assay with UACC-257 melanoma, 106%. In addition, the growth in the assay with M14 melanoma is 104%.
As to `C=CCCCCCCCCCOC(C)=O`, the growth is 100% in the assay with NCI-H23 lung; 96.7% in the assay on NCI-H226 lung; 102% with NCI-H322M lung; 109% in the assay on NCI-H460 lung; 90.2% in the assay with HOP-92 NSCLC; 102% with NCI-H522 lung. Further, the growth in the assay with 786-0 renal was 108%; with COLO 205 colon, 110%; with DU-145 prostate, 102%; with K-562 leukemia, 93.6%; in the assay on MALME-3M melanoma, 93.1%; in the assay with MDA-MB-231 breast it was 97%. In addition, the growth was 103% with RXF 393 renal; 96.9% in the assay on SF-268 CNS; 105% in the assay on SF-295 CNS; 105% in the assay on SF-539 CNS; 104% with M14 melanoma.
On to `C/C=C/CC(C)C(O)C1C(=O)NC(CC)C(=O)N(C)CC(=O)N(C)C(CC(C)C)C(=O)NC(C(C)C)C(=O)N(C)C(CC(C)C)C(=O)NC(C)C(=O)NC(C)C(=O)N(C)C(CC(C)C)C(=O)N(C)C(CC(C)C)C(=O)N(C)C(C(C)C)C(=O)N1C` (configuration not stated), for which the growth in the assay with NCI-H23 lung was 20.1%; with NCI-H226 lung it was 5.76% (active); in the assay on NCI-H322M lung, 33.8%; in the assay with HOP-62 NSCLC, 35.6%; in the assay on NCI-H522 lung, 9.55% (active); in the assay with A549/ATCC NSCLC it was 17.2%. For the same compound, the growth in the assay with 786-0 renal was 41.9%; in the assay with COLO 205 colon, -72.8% (active); in the assay with DU-145 prostate, 39%; in the assay on MDA-MB-231 breast, -6.48% (active); with SF-268 CNS it was 38.3%; in the assay with SF-295 CNS it was -16.7% (active). In addition, the figures for the growth in the assay on SF-539 CNS, with UACC-257 melanoma and with M14 melanoma were -1.51% (active), 1.79% (active) and 4.21% (active), respectively.
